Assay outcomes as filed in PubChem.
HSP90 refold inh – inhibitors of HSP90 luciferase refolding in rabbit reticulocyte lysate | 290,000 tested, 0.91% active | inhibition, % at 5.6 µM | AID 1789 | luciferase refolding luminescence, 3 h;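 active = inhibition above the screen-wide mean plus 3 SD, computed separately per campaign, cut at about 16% in these data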;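 also: inhibitors lower the luminescence because luciferase stays unfolded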
SENP6 block – SENP6 protease inhibition | inhibition, % at 10 µM | AID 2599 | Q9GZR1 | 330,000 tested, 1.8% active | Recombinant SENP6 catalytic domain, aminoluciferin luminescence;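 active = inhibition above about 50% at the single tested dose, limit read from the data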
SENP8 block-1 – inhibitors of human SENP8 protease; Q96LD8; recombinant SENP8, Nedd8 substrate fluorescence; inhibition, % at 20 µM; 360,000 tested, 0.64% active; in the data active = inhibition mostly above about 40%, no sharp cut-off; inactive = mostly below about 27%
SENP8 block-2 – SENP8 protease inhibition. AID 2540. Q96LD8. inhibition, % at 10 µM. purified SENP8, Z-RLRGG-aminoluciferin cleavage, luminescence. 330,000 tested, 1.2% active; in the data active = inhibition above about 50%
SENP7 block – SENP7 protease inhibition. 330,000 tested, 1.5% active. inhibition, % at 5 µM. Q9BQF6. recombinant SENP7, Z-RLRGG-aminoluciferin luminescence, 40 min;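 active = inhibition above about 50% at the single test dose, limit read from the data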
Target sequence (Q9BQF6 706-1050 limits assumed): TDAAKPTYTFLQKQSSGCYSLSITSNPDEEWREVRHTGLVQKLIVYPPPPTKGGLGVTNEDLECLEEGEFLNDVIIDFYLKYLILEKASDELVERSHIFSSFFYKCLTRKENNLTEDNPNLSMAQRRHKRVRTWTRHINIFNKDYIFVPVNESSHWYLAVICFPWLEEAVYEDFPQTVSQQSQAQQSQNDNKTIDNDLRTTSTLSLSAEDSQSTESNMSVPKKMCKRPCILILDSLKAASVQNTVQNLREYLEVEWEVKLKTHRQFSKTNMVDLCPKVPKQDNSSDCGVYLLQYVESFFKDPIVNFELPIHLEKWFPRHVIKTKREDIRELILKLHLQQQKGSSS
SENP8 conf – confirmation of human SENP8 protease inhibitors; shares compounds with SENP7 block; Recombinant SENP8, Z-RLRGG-aminoluciferin luminescence, 60 min; inhibition, % at 12.5 µM; 6,200 tested, 40% active; AID 488912;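 active = mean inhibition across replicates above about 50%, limit read from the data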
SENP6 conf – human SENP6 inhibition, confirmed; shares compounds with SENP7 block; recombinant SENP6, Z-RLRGG-aminoluciferin luminescence; inhibition, % at 12.5 µM; 6,200 tested, 58% active; AID 488915
SENP7 conf – human SENP7 inhibition, confirmed; recombinant SENP7, Z-RLRGG-aminoluciferin luminescence, 40 min; shares compounds with SENP7 block; inhibition, % at 12.5 µM; 6,200 tested, 69% active
Casp3 SENP sel – caspase-3 inhibition (SENP selectivity assay); 6,200 tested, 60% active; shares compounds with SENP7 block; purified caspase-3, Z-DEVD-aminoluciferin luminescence, 60 min; AID 488918; inhibition, % at 12.5 µM;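 active = mean inhibition above about 50%, limit read from the data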
Target sequence (P42574 28-227 limits assumed): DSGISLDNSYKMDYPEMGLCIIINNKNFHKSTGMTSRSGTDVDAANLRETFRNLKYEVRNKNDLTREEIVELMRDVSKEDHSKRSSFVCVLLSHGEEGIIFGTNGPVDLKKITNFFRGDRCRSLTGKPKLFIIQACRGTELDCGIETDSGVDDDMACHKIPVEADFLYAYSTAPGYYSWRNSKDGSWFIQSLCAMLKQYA
Luc interf – counter-screen for SENP inhibitors: luminescence interference; Pre-incubated SENP8/Z-RLRGG-aminoluciferin, luciferase luminescence interference; inhibition, % at 12.5 µM; shares compounds with SENP7 block; 6,200 tested, 39% active; AID 488919;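 active = mean inhibition above about 50% when retested at one dose, limit read from the data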
Each line names hits and unclear results; the compound was inactive in the other large screens (follow-up assays come after a bar, where shown). A selection: hits, their analogues and other compounds. The true share with any hit is near 2.8%.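 The calls were made as follows, unless noted: active = mean inhibition above about 50% in the one-dose retest (limit read from the data); inactive = the rest.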

CCS(=O)(=O)c1ccc(C=NNc2nc3ccccc3o2)cc1	none (no result: HSP90 refold inh, SENP6 block, SENP8 block-2, SENP7 block)
CC(C)(C)c1ccc(/C=N/NC(=O)c2ccccn2)cc1	SENP8 block-2 59, SENP7 block 79 | SENP8 conf inactive | SENP6 conf inactive | SENP7 conf inactive | Casp3 SENP sel inactive | Luc interf inactive
O=C(O)c1ccccc1Nc1cc(Cl)c2nonc2c1[N+](=O)[O-]	none
O=C(NCC1CCN(Cc2cccc(Cl)c2)CC1)Nc1ccc(Cl)cc1	none
CC(/C=N/Nc1nnc(C)c(=O)[nH]1)=C\c1ccccc1	none
COC(=O)[C@@H](Cc1c[nH]c2ccccc12)NC(=O)c1ccc2c(c1)OCO2	SENP6 block 59, SENP8 block-2 53, SENP7 block 65 | SENP8 conf inactive | SENP6 conf inactive | SENP7 conf 83 | Casp3 SENP sel 67 | Luc interf 68
CCCC1=NN(c2ccc([N+](=O)[O-])cc2)C(=O)/C1=C/N(C)C	SENP6 block 98, SENP8 block-2 95, SENP7 block 99 | SENP8 conf 95 | SENP6 conf 95 | SENP7 conf 101 | Casp3 SENP sel 96 | Luc interf 96
Cc1ccc(Nc2n[nH]c(C)c2[N+](=O)[O-])cc1C	SENP6 block 58 | SENP8 conf inactive | SENP6 conf inactive | SENP7 conf 84 | Casp3 SENP sel 53 | Luc interf inactive
COc1cc(/C=C2\SC(=S)N(Nc3ccccc3)C2=O)ccc1O	SENP6 block 93, SENP8 block-1 52, SENP8 block-2 89, SENP7 block 72 | SENP8 conf 95 | SENP6 conf 96 | SENP7 conf 100 | Casp3 SENP sel 78 | Luc interf 94
Cc1ccc(/C=N/NC(=O)c2ccoc2C)s1	SENP6 block 88, SENP8 block-2 74, SENP7 block 85 | SENP8 conf inactive | SENP6 conf 77 | SENP7 conf 95 | Casp3 SENP sel 93 | Luc interf 80
Cc1occc1C(=O)Nc1ccc2c(c1)OCO2	SENP6 block 84, SENP8 block-2 54, SENP7 block 80 | SENP8 conf 64 | SENP6 conf 63 | SENP7 conf 89 | Casp3 SENP sel 90 | Luc interf 74
CC1CCCCN1CCCNc1ccc(C(CC(N)=O)NC(=O)Cc2ccc(Br)cc2)cc1[N+](=O)[O-] (stereo not given)	none
C[C@H](CO)N1C[C@H](C)[C@@H](CN(C)C(=O)c2ccncc2)OCc2cnnn2CCCC1=O	none (no result: HSP90 refold inh, SENP6 block, SENP8 block-2, SENP7 block)
Cc1cc(/C=N\NC(=O)CC(=O)NC2CCCCC2)c(C)n1-c1cccc(Cl)c1Cl	none
COCCNC(=O)c1c(N)n(-c2ccccc2)c2nc3ccccc3nc12	SENP6 block 62 | SENP8 conf inactive | SENP6 conf inactive | SENP7 conf inactive | Casp3 SENP sel inactive | Luc interf inactive
O=C(CSc1nc2cc(Cl)ccc2o1)NCCc1ccccc1	none
O=C(Nc1ccccc1C(=O)O)c1cccc(C(=O)Nc2ccccc2C(=O)O)c1	SENP6 block 80, SENP8 block-2 71 | SENP8 conf 87 | SENP6 conf 86 | SENP7 conf 98 | Casp3 SENP sel 88 | Luc interf 70
C/C(=N\OC(=O)Nc1ccccc1)c1ccc(C)cc1	SENP6 block 67, SENP8 block-2 70, SENP7 block 73 (no result: HSP90 refold inh) | SENP8 conf 82 | SENP6 conf 83 | SENP7 conf 96 | Casp3 SENP sel 79 | Luc interf 78
O=C(/C=C\Nc1cccc(F)c1)c1ccc2c(c1)OCO2	SENP6 block 94.1, SENP8 block-2 55.5, SENP7 block 96.2 | SENP8 conf 78.7 | SENP6 conf 86.9 | SENP7 conf 91.8 | Casp3 SENP sel 84.3 | Luc interf inactive
O=C(Nc1cccnc1)c1cc2c(ccc3ccccc32)o1	SENP6 block 66.9, SENP8 block-2 61.5, SENP7 block 82.1 | SENP8 conf inactive | SENP6 conf 55.8 | SENP7 conf 55.6 | Casp3 SENP sel 62.2 | Luc interf inactive
Cc1ccccc1NC(=O)Cc1nc(COC(=O)c2ccc(Cl)nc2)cs1	none (no result: HSP90 refold inh)
CCc1cc(/C(Cc2ccccn2)=N\Nc2ccccc2)c(O)cc1O	none
Cc1ccc(/C=C2\SC(=S)N(CCCC(=O)N3CCOCC3)C2=O)cc1	SENP6 block 84, SENP8 block-2 84, SENP7 block 84 | SENP8 conf 90 | SENP6 conf 89 | SENP7 conf 97 | Casp3 SENP sel 72 | Luc interf 75
O=C(c1ccc(NS(=O)(=O)c2cccc(F)c2)cc1)N1CCCC1	none
CC(C)C[C@H](NC(=O)[C@H](Cc1ccccc1)n1c(=O)[nH]c2ccccc2c1=O)C(=O)N1CCC[C@@H]1C(=O)O	none
Cc1nn(CC(=O)NCC(C)c2ccccc2)c(=O)c2cccn12 (stereo not given)	none
CN1C(=O)C(CC(=O)NC2CCCCC2)SC1=Nc1ccccc1 (stereo not given)	none
O=C(c1cccc(Cl)c1)N1CCn2c1nc1ccccc12	none
COC(=O)c1ccc(OCC(=O)c2ccccc2)cc1	SENP7 block 57 | SENP8 conf 52 | SENP6 conf 51 | SENP7 conf 84 | Casp3 SENP sel 73 | Luc interf 62
CC(=O)c1ccc(N=Nc2c(C)[nH][nH]c2=O)cc1	SENP6 block 55, SENP8 block-1 56, SENP7 block 79 (no result: HSP90 refold inh) | SENP8 conf 56 | SENP6 conf 57 | SENP7 conf 76 | Casp3 SENP sel 88 | Luc interf inactive
COCCn1c(N)c(C(=O)NCc2cccs2)c2nc3ccccc3nc21	SENP6 block 84, SENP8 block-2 87, SENP7 block 64 | SENP8 conf inactive | SENP6 conf inactive | SENP7 conf inactive | Casp3 SENP sel inactive | Luc interf inactive
O=[N+]([O-])c1cccn2cc(-c3ccc(Br)cc3)nc12	none
CCOC(=O)C1(CCCc2ccccc2)CCN(C(=O)CCc2cnccn2)CC1	none
COC/C=C/C1=CC2=CC(=O)C(C)(OC(=O)c3cnc4ccccc4n3)C(=O)C2=CN1c1ccc(OC)cc1 (stereo not given)	none (no result: HSP90 refold inh)
O=C(Nc1ccc(C(=O)N2CCOCC2)cc1)Nc1cccc(Cl)c1	SENP6 block 69, SENP7 block 57 | SENP8 conf 60 | SENP6 conf 58 | SENP7 conf 85 | Casp3 SENP sel 61 | Luc interf 63
Cc1cc(C)n(C)c(=O)c1C#N	none
O=C(Nc1ccc2c(c1)OCO2)C(=O)c1c[nH]c2ccccc12	SENP7 block 81 | SENP8 conf inactive | SENP6 conf inactive | SENP7 conf 79 | Casp3 SENP sel 75 | Luc interf inactive
Cc1nc(SCC(=O)NCc2ccccc2)c2oc3ccccc3c2n1	none
O=C1c2ccccc2C(=O)N1CCN1CCOCC1	none
